Laboratory results as given in PubChem BioAssay (Tox21).
Records with an inconclusive call do not appear. The source made the active and inactive calls. Unless noted, calls come from the whole dose curve; as a rule, active = well fitted curve in the direction sought with a large enough effect in the repeat runs; inconclusive = weak or mixed curves; inactive = no such curve, though single readings can be large; an effect the other way counts as inactive or inconclusive.

Assays:
[1] = target: Luciferin 4-monooxygenase (Photinus pyralis) (UniProt P08659); test: qHTS assay to identify small molecule inhibitors of firefly luciferase (AID 1224835); note: nearly all actives have a fitted effect of over 25% in size; conditions: purified P. pyralis luciferase, luminescence inhibition; series mostly up to 115 µM
Sequence of Luciferin 4-monooxygenase (Photinus pyralis) (P08659 whole entry, looked up): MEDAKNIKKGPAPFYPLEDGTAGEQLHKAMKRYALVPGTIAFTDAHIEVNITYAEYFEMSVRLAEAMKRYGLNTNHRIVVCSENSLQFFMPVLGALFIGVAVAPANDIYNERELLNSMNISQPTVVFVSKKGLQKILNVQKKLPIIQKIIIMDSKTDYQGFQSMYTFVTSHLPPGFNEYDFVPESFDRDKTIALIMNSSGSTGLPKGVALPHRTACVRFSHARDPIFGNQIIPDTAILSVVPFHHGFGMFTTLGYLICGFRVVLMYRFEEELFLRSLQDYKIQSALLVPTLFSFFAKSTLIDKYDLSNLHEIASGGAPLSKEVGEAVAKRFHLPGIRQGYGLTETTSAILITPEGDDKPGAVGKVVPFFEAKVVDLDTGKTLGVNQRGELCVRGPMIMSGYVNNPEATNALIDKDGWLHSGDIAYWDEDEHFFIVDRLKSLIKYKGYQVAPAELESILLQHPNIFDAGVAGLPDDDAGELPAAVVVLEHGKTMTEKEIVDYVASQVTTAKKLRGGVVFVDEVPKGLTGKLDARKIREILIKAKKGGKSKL
In short: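 Quantitative HTS format; KM concentrations of both substrates. Purified P. pyralis FLuc activity quantified from luminescence images.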

[2] = qHTS assay to identify small molecule agonists of the constitutive androstane receptor (CAR) signaling pathway - cell viability counter screen (AID 1224836); conditions: HepG2-CYP2B6-hCAR viability, CellTiter-Fluor, 23 h, PK11195 added to every well; series mostly up to 92.4 µM; note: nearly all actives have a fitted effect of over 45% in size
In short: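 Counter screen multiplexed with the CAR reporter readout: HepG2 cells co-transfected with hCAR and the CYP2B6-2.2kb construct receive a 15-concentration compound series and 0.75 uM PK11195 (final), then CellTiter-Fluor fluorescence is read after 23 h.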

[3] = qHTS assay to identify small molecule antagonists of the constitutive androstane receptor (CAR) signaling pathway - cell viability counter screen (AID 1224837); conditions: HepG2-CYP2B6-hCAR viability, CellTiter-Fluor, 23 h, co-treated with 50 nM CITCO; series mostly up to 92.4 µM; note: nearly all actives have a fitted effect of over 45% in size
In short: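 Counter screen run in HepG2-CYP2B6-hCAR cells: 4 hr settle, compound titration (15 concentrations) with 50 nM CITCO, 23 hr at 37 C/5% CO2, CellTiter-Fluor fluorescence.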

[4] = target: Nuclear receptor subfamily 1 group I member 3 (Homo sapiens) (UniProt Q14994); test: qHTS assay to identify small molecule antagonists of the constitutive androstane receptor (CAR) signaling pathway (AID 1224838); conditions: HepG2-CYP2B6-hCAR luciferase, CITCO-stimulated, 24 h; series mostly up to 92.4 µM;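 note: HepG2 cells stably expressing hCAR with CYP2B6 luciferase reporter stimulated by CITCO; nearly all actives have a fitted effect of over 40% in size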
Sequence of Nuclear receptor subfamily 1 group I member 3 (Homo sapiens) (Q14994 whole entry, looked up): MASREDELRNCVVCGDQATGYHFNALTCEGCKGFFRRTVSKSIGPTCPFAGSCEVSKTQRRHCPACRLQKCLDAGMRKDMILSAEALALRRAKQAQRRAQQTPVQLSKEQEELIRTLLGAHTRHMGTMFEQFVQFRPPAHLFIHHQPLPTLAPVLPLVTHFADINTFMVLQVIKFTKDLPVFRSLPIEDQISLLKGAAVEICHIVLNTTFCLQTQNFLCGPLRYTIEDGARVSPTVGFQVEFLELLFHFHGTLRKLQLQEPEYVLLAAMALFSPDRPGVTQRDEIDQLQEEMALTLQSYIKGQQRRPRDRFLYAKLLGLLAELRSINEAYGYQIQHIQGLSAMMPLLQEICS
In short: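 Cell line: HepG2 double-stable for hCAR and CYP2B6-2.2kb reporter. Agonist: CITCO, 50 nM final. Compounds: 15 concentrations, 24 h, 37 C. Detection: ONE-Glo luminescence.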

[5] = target: Nuclear receptor subfamily 1 group I member 3 (Homo sapiens) (UniProt Q14994); test: qHTS assay to identify small molecule agonists of the constitutive androstane receptor (CAR) signaling pathway (AID 1224839); conditions: HepG2 hCAR CYP2B6-luciferase, agonist mode, 24 h; series mostly up to 42.5 µM; note: nearly all actives have a fitted effect of over 15% in size
In short: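 A 15-concentration quantitative screen uses HepG2 cells co-transfected stably with human CAR and CYP2B6-2.2kb reporter. Treatment lasts 24 h with 0.75 uM PK11195 final present; ONE-Glo luminescence is the signal.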

[6] = qHTS assay to identify small molecule antagonists of the estrogen related receptor signaling pathway with the pleiotropic PPARgamma coactivator (PGC) from Tox21 10K library - cell viability counter screen (AID 1224840; active = well fitted cell-killing curve with a large enough effect in the repeat runs, not every such curve was filed as active; note: nearly all actives have a fitted effect of over 40% in size); conditions: PGC/ERR reporter cells viability, CellTiter-Fluor, 17.5 h; series mostly up to 92.4 µM
In short: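 Following seeding of 2,000 PGC/ERR cells/well and 6 hours' incubation, test compounds were delivered in DMSO. The plates then sat 17.5 hours at 37 C before a fluorogenic live-cell protease reagent (CellTiter-Fluor) was read after 30 min.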

[7] = qHTS assay to identify small molecule agonists of the estrogen related receptor signaling pathway with the pleiotropic PPARgamma coactivator (PGC) from Tox21 10K library (AID 1224842); conditions: PGC/ERR reporter cell line, luciferase ONE-Glo, 18 h; series mostly up to 92.4 µM; note: nearly all actives have a fitted effect of over 15% in size
In short: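 PGC/ERR reporter cells (NTP line) were seeded 2,000 per well, rested 6 h at 37 C/5% CO2, then pin-dosed with compounds in DMSO for 18 h at 37 C; luciferase read by One-Glo luminescence after 30 min at room temperature.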

[8] = target: Thyrotropin receptor (Homo sapiens) (UniProt P16473); test: qHTS assay to identify small molecule agonists of the thyroid stimulating hormone receptor (TSHR) signaling pathway (AID 1224843; calls by dose curve; note: nearly all actives have a fitted effect of over 45% in size); conditions: TSHR-HEK293 cells, cAMP HTRF, agonist mode, 30 min; series mostly up to 92.4 µM
Sequence of Thyrotropin receptor (Homo sapiens) (P16473 whole entry, looked up): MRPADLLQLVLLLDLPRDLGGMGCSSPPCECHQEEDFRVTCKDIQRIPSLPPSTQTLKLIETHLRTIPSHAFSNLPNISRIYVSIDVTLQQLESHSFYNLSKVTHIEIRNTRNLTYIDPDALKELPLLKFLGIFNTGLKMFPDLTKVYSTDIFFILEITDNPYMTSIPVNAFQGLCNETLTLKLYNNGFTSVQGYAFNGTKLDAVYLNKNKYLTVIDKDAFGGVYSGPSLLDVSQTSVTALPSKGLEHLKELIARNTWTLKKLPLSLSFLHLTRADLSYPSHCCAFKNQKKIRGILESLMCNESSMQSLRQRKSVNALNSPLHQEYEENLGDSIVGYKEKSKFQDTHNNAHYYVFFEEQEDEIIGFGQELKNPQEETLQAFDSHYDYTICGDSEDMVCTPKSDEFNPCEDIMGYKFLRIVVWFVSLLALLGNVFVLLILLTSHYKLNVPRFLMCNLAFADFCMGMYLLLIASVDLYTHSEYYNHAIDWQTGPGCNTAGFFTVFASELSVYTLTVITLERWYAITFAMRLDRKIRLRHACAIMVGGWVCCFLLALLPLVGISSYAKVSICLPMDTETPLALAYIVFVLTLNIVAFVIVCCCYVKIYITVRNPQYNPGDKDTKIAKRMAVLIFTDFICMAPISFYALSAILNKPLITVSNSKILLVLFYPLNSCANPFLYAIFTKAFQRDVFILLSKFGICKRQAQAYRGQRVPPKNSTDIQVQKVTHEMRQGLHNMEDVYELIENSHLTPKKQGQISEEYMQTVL
In short: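 Cell line HEK293 with TSHR; density 800/well. Exposure 30 min RT. Readout HTRF cAMP (cAMP-d2/anti-cAMP-cryptate), 1 h RT before reading.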

[9] = qHTS assay to identify small molecule antagonists of the estrogen related receptor signaling pathway with the pleiotropic PPARgamma coactivator (PGC) from Tox21 10K library (AID 1224841; call rule not given here; note: actives are mostly falling curves and most rising ones were filed inactive; nearly all actives have a fitted effect of over 50% in size; note: potency is the fitted concentration of half-maximal effect); conditions: PGC/ERR reporter cell line, ONE-Glo luciferase, 18 h; series mostly up to 92.4 µM
In short: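 qHTS antagonist format: PGC/ERR cells, 2k/well, compound in DMSO by pin transfer after 6 h attachment, 18 h treatment at 37 C, One-Glo luminescence read at 30 min.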

Measured: Potency

CCCCC/C=C\C/C=C\CCCCCCCC(=O)NC(C)c1ccccc1 (configuration not stated)
not listed: [9]
inactive: all other assays above

CCN(CC)CCOC(=O)C(Cc1cccc2ccccc12)CC1CCCO1 (configuration not stated)
not listed: [7] | [9]
inactive: all other assays above

CNCCCN1c2ccccc2CCc2ccccc21
inactive: [1] | [4] | [5] | [8]

O=C1OC(CN2CCOCC2)CN1/N=C/c1ccc([N+](=O)[O-])o1 (configuration not stated)
inactive: [1] | [2] | [3] | [6]

COc1cc2nc(N(C)CCCNC(=O)C3CCCO3)nc(N)c2cc1OC (configuration not stated)
active: [9] 15 µM
inactive: [1] | [3] | [6] | [7] | [8]

CN1CCC(N(Cc2cccs2)c2ccccc2)CC1
not listed: [8]
inactive: all other assays above
